Bioassay records deposited in PubChem BioAssay by National Center for Advancing Translational Sciences (NCATS).
RGS4 inhibitor: Inhibitors of Regulator of G Protein Signaling (RGS) 4: qHTS. Regulator of G-protein signaling 4 (Homo sapiens), P49798. AID 504845, 2011. 390,000 tested, 0.039% active. Transcreener GDP fluorescence polarization, RGS4-accelerated GTP hydrolysis. Potency, µM (doses to about 114 µM), without a hit: top-dose activity change, negative = inhibition, most hits filed as inhibitors; note: % is set by controls: 0 for no effect and ±100 for the full control effect; nearly all actives have a fitted effect of over 75% in size
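MLSMR compounds (23 nl, pin-transferred) preincubated 10 min at room temperature with a 500nM (2x) first reagent, then RGS4 at 900nM (2x) plus Transcreener GDP mix added; fluorescence polarization (620/688 nm) read before and after 90 min at 30 °C.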
PTHR1 ag: qHTS for PTHR1 Agonists: Primary Screen. Parathyroid hormone/parathyroid hormone-related peptide receptor (Homo sapiens), Q03431. 410,000 tested, 0.075% active. HEK293 GP2 PTHR1 cells, GloSensor cAMP luminescence, 1 h. Potency, µM (titrated, usually from 115 µM), inactives show top-dose activation, hits mostly activators; note: nearly all actives have a fitted effect of over 55% in size
Target sequence (Q03431 whole entry, looked up): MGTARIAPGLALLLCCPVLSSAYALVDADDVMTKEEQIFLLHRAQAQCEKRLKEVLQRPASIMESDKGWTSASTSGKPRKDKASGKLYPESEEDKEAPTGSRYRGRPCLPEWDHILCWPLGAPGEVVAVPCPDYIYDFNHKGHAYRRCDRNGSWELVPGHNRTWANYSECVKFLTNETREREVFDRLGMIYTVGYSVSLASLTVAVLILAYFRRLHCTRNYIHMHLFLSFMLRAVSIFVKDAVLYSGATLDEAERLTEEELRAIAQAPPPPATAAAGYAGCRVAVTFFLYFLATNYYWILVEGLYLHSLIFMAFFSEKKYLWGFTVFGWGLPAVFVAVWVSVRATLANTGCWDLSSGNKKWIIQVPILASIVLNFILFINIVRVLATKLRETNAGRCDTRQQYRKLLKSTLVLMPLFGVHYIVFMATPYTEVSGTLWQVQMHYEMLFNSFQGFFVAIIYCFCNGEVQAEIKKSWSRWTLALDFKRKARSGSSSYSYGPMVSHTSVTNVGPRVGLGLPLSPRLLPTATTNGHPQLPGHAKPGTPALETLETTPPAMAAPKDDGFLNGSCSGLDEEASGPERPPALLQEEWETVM
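HEK-293-derived GP2 cells expressing PTHR1 and a GloSensor cAMP reporter, 3,000/well, plated overnight, given luciferin plus IBMX (each 0.5 mM as added) for 1 h at 37 °C, then compound for 1 h at 37 °C. Luminescence was read after 15 min at room temperature.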
GLP1R ag: qHTS of GLP-1 Receptor Agonists; AID 624172, 2012; 380,000 tested, 0.007% active; Glucagon-like peptide 1 receptor (Homo sapiens), P43220; HEK293 GLP-1R CRE-luciferase, luminescence, 4-6 h; cells express a hypersensitive GLP-1R form; Potency, µM (top dose mostly 45.6 µM), for inactives: top-dose activation, actives largely listed as activators; note: % of control where 0% means no effect
GLP1R inv ag: qHTS of GLP-1 Receptor Inverse Agonists (Inhibition Mode). HEK293 GLP-1R CRE-luciferase, luminescence, 24 h; GLP-1R form is constitutively active. 410,000 tested, 1.6% active. Glucagon-like peptide 1 receptor (Homo sapiens), P43220. Potency, µM (highest dose often 38.3 µM), inactives show at the top dose activity change, negative = inhibition, most hits filed as inhibitors; note: % is set by controls: 0 for no effect and ±100 for the full control effect; nearly all actives have a fitted effect of over 55% in size
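Using stably transfected HEK293 (constitutively active GLP-1R, cAMP-luciferase reporter), compounds were incubated 24 hr and luciferase measured by luminescence.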
GLP1R cytotox: qHTS of GLP-1 Receptor Inverse Agonists: Cytotox Screen | HEK293 cAMP-luciferase reporter cells, luminescence, 24 h | Potency, µM (highest dose often 38.3 µM), for the others: top-dose activity change, negative = inhibition, hits mostly inhibitors | 410,000 tested, 0.13% active | AID 624418, 2012;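 note: loss of luciferase light is scored as toxicity; % is set by controls: 0 for no effect and ±100 for the full control effect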
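A 23 nL compound transfer followed 12 hours of cell culture at 37 deg C; exposure then lasted 24 hr. Luciferase assay detection reagent was dispensed and plates read for luminescence after a 12 min room-temperature wait.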
Active calls of the source: *; i = inactive; u = inconclusive; x = no result given; ! = a repeat was not active; [ ] = dose if it differs, or a comment. An excerpt weighted towards active compounds, which were near 1.7% of everything screened. Calls come from the whole dose curve; as a rule, active = well fitted curve in the direction sought with a large enough effect; inconclusive = small, poorly fitted or top-dose-only effect, or another doubt; inactive = no such curve, though single readings can be large; an effect the other way counts as inactive or inconclusive. Potency is the fitted concentration of half-maximal effect.

SMILES | RGS4 inhibitor | PTHR1 ag | GLP1R ag | GLP1R inv ag | GLP1R cytotox
Cc1cccc(N2C(=O)CSC23C(=O)N(CC(=O)Nc2cccc(Cl)c2)c2ccccc23)c1 (configuration not stated) | 2% | -78% | -2% | u | -11%
C=CCN1C(=O)/C(=C/c2ccc(O)c(OC)c2)S/C1=N/c1nccs1 | -2% | 0% | 21% | 28% | 60%
Cc1ccc(NC(=O)CN(C)C(=O)Cn2ncc(Cl)c(Cl)c2=O)cc1 | 4% | -24% | -30% | u | u
C[C@@H](NC(=O)c1nc[nH]c1C(=O)NCc1ccc(CNC(=O)OC(C)(C)C)cc1)c1ccccc1 | 8% | -40% | 9% | u | u
CC(C)C[C@H]1CNC(=S)N1C[C@H]1CCCN1C[C@H](Cc1ccc(O)cc1)N1C[C@H](Cc2ccc(O)cc2)N(CC2CCCCCC2)C1=S | x | -15% | -5% | u | u
CC1CCC(C(C)C)C(OC(=O)c2ccccc2N)C1 (configuration not stated) | x | x | -1% | x | x
COC(=O)C1=C(c2ccc(F)cc2OCc2ccccc2)C[C@@H]2CC[C@H]1N2C(=O)NCCc1ccc(F)cc1 | 11% | -5% | 0% | 7.1µM* | -14%
COc1cc(N=Nc2cccc(S(N)(=O)=O)c2)c2ccccc2c1N | -20% | i | 9% | u | u
O=C(C1CCN(S(=O)(=O)c2ccc(Br)s2)CC1)N1CCN(c2cccc(C(F)(F)F)c2)CC1 | 11% | i | x | u | -3%
CCOC(=O)[C@]12Cc3cc(C)ccc3[C@H]1N(Cc1ccccc1)C(=O)c1cc(F)c(F)cc12 | x | -50% | -32% | 11µM* | -27%
Cc1cccc(N2CCN(C(=O)CCNS(=O)(=O)c3ccc4c(c3)oc(=O)n4C)CC2)c1C | 5% | -50% | -6% | u | -5%
O=C(Nc1ccc(N2CCOCC2)cc1)C1CCN(S(=O)(=O)c2cccc(C(F)(F)F)c2)CC1 | x | -81% | 2% | -17% | 3%
CC(=O)c1ccc2c(c1)N(CCCN(C)C)c1ccccc1S2 | -11% | i | 5% | u | -26%
COc1ccc(N=C2S/C(=C\c3ccc(Cl)c([N+](=O)[O-])c3)C(=O)N2CCN(C)C)cc1 | -20% | -93% | -4% | u | 11µM*
COc1ccc(CNCCC(c2ccc(F)cc2)c2ccc(OC)cc2)cc1 (configuration not stated) | 2% | -29% | 8% | u | u
COc1ccc(C(=O)NC(=S)Nc2cccc(S(=O)(=O)N3CCOCC3)c2)cc1 | -31% | -24% | 11% | u | u
Cc1[nH]c2ccc(OC(F)(F)F)cc2c1CCNCc1cccc([N+](=O)[O-])c1 | -2% | -12% | 10% | u | u
CO[C@@H](COC(N)=O)C1=C(N2CC2)C(=O)C(C)=C(N2CC2)C1=O | x | x | -1% | x | x
CCOc1cc(CNCCc2c[nH]c3ccccc23)cc(Cl)c1OCC | -52% | i | -5% | 11µM* | u
COC(=O)C1=C(c2ccc(OC(F)(F)F)cc2)C[C@@H]2CC[C@H]1N2C(=O)NCc1cccc2ccccc12 | -12% | -9% | 1% | 7.9µM* | 1%
NC1=C(Br)C(=O)c2ncccc2C1=O | u | -22% | -12% | 3.2µM* | 4µM*
O=C(c1cc(F)ccc1F)C1CCCN(Cc2cccc(Cl)c2)C1 (configuration not stated) | 2%[56.9 µM] | -29% | 11% | 10µM* | 6%
COc1ccc(C(C)=O)cc1CSc1nc(NCc2ccccc2)c2ccccc2n1 | u | i | x | -17% | u
Cc1ccc(NC(=O)CNC(=O)c2cccc(C)c2)nc1 | 2% | i | 8% | u | u
CCOc1cc2c(cc1OCC)-n1cccc1C(c1ccc(OC)c(O)c1)NC2 (configuration not stated) | 9% | -6% | 17% | u | -12%
SMILES | RGS4 inhibitor | PTHR1 ag | GLP1R ag | GLP1R inv ag | GLP1R cytotox
CC(=O)OC1(C)CC(C)C(=O)C(C(O)CC2CC(=O)NC(=O)C2)C1 (configuration not stated) | 10% | -60% | -5% | -77% | 15%
O=c1[nH]c(=O)n(C2CCCCCC2)c(O)c1C=NCc1ccc(F)cc1 | -9% | -10%[57.5 µM] | -3% | 10µM* | -19%
CCOC(=O)C1CCCN(c2ccc([N+](=O)[O-])c3nonc23)C1 (configuration not stated) | 18% | -23% | u | 21% | 10µM*
O=C(Cn1ncc(Cl)c(Cl)c1=O)NCC1CCCCC1 | -36% | -25% | -23% | u | 10µM*
CN1C2CCC1CC(OC(=O)c1cccc(O)c1)C2 (configuration not stated) | -8% | i | -2% | u | -7%
C=C(C(=O)c1ccccc1)C(C)CC(=O)c1ccccc1 (configuration not stated) | u | -83% | -12% | 8.9µM* | u
CN1C2CCC1CC(OC(=O)c1ccc([N+](=O)[O-])cc1)C2 (configuration not stated) | -21% | i | -4% | 4µM* | 7%
O=C(Nc1cccc(Cl)c1)c1cc(S(=O)(=O)NCCc2ccc(Cl)cc2)ccc1F | u | i | -3% | 5.6µM* | u
C[C@@H]1CN([C@@H](C)CO)C(=O)c2c(c3ccccc3n2C)-c2ccccc2CO[C@H]1CN(C)S(=O)(=O)c1ccc(C(F)(F)F)cc1 | x | -48% | -1% | -12% | 2%
ClCCN(CCCl)c1ccc(C2=NCCc3ccccc32)cc1 | -2% | -26% | -3% | u | u
COc1ccc(S(=O)(=O)N2CCN(C(=O)c3ccc(COc4ccccc4)o3)CC2)cc1 | x | -67% | 2% | u | -12%
COc1cccc(/C=N/NC(N)=S)c1OCc1ccccc1Cl | u | 0% | 10% | 11µM* | u
O=C1[O][Sb-]23[O]C(=O)C([O]2)C2[O][Sb-]4([O]C(=O)C([O]4)C1[O]3)[O]C2=O | x | x | 2% | x | x
COC(=O)c1cc(=O)n(-c2ccc(F)cc2)c(=Nc2ccc(F)cc2)s1 | -45% | -55% | -6% | 4.5µM* | u
FC(F)(F)c1cnc(NNC(=S)Nc2ccccc2Cl)c(Cl)c1 | -28% | -84% | 0% | 5µM* | u
COc1cc(OC)c(OC)cc1CN1CCc2nc(N3CCN(c4ccccc4F)CC3)ncc2C1 | 16% | -35% | x | -7% | -1%
CCCCCSc1cc(OC)c(CCNC)cc1OC | 7% | -3% | -7% | 4µM* | u
